Data on 8 sequences can be found in the supplement of paper PMC6555819.

Assay in all cases: PBM binding z-score (relative to random genomic background probes); higher = stronger binding; sequences stand for … in GC…GCGATTGACAGCGTAGAATGAAGG
Experiment [1] has as its system LXRa:RXRa (NR concentration 270 nM, RXRa partner concentration 90 nM). In outline:
(§1)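 Binding z-scores were set against random background probes. The data came from custom Agilent 4×180K protein-binding microarrays carrying double-stranded probes with 34-nt variable regions, incubated 1 h with ligand-free nuclear receptor dimers. Partner-specific antibodies detected binding, and scanned fluorescence was regression-normalized.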

The subject of experiment [2] is LXRa homodimer (NR concentration 270 nM). In outline: as §1
Experiment [3] has as its system LXRb homodimer (NR concentration 270 nM). In a few lines: as §1
The subject of experiment [4] is PPARg:RXRa (NR concentration 180 nM, RXRa partner concentration 90 nM). In a few lines: as §1
The subject of experiment [5] is PPARg:RXRa 270nM:90nM, anti-RXR (NR concentration 270 nM, RXRa partner concentration 90 nM). In a few lines:
as §1

For experiment [6], the system named is PPARg:RXRa 30nM:10nM, anti-RXR (NR concentration 30 nM, RXRa partner concentration 10 nM). In a few lines:
as §1

Experiment [7] deals with PPARg:RXRa 90nM:30nM, anti-RXR (NR concentration 90 nM, RXRa partner concentration 30 nM). In a few lines:
as §1

For experiment [8], the system named is PPARg:RXRa DBDmut IVT, anti-RXR (DBD mutation: RXRa K156A/R161A, NR concentration 270 nM, RXRa partner concentration 90 nM). In a few lines: as §1
The test system of experiment [9] is PPARg:RXRa IVT, anti-PPARg (NR concentration 270 nM, RXRa partner concentration 90 nM). In outline:
as §1

Experiment [10] concerns PPARg DBDmut:RXRa IVT, anti-PPARg (DBD mutation: PPARg1 K132A/R137A, NR concentration 270 nM, RXRa partner concentration 90 nM). In a few lines:
as §1

In experiment [11] the test system is PPARg DBDmut IVT, anti-PPARg (DBD mutation: PPARg1 K132A/R137A, NR concentration 270 nM). In a few lines:
as §1

The test system of experiment [12] is PPARg homodimer (NR concentration 180 nM). In a few lines:
as §1

Experiment [13] has as its system PXR:RXRa (NR concentration 270 nM, RXRa partner concentration 90 nM). In outline:
as §1

Experiment [14] relates to PXR homodimer (NR concentration 270 nM). In a few lines: as §1
The test system of experiment [15] is RARa:RXR (NR concentration 270 nM, RXRa partner concentration 90 nM). In outline:
as §1

The subject of experiment [16] is RARa homodimer (NR concentration 270 nM). In outline:
as §1

For experiment [17], the system named is RARb:RXRa (NR concentration 270 nM, RXRa partner concentration 90 nM). In outline: as §1
In experiment [18] the test system is RARb homodimer (NR concentration 270 nM). In a few lines:
as §1

The test system of experiment [19] is PPARa:RXRa (NR concentration 270 nM, RXRa partner concentration 90 nM). In a few lines:
as §1

For CGAACTAGGTCAAGGCCAGTGAATCTCCGCACGC, the PBM binding z-score is 2.42 in experiment [1]; 0.284 in experiment [2]; -0.563 in [3]; 7.33 in experiment [4]; 6.58 in [5]; 3.87 in experiment [6]. Moreover, the PBM binding z-score was 6.13 in experiment [7]; 8.07 in experiment [8]; 8.42 in experiment [9]; 3.5 in experiment [10]; 2.31 in experiment [11]; 1.99 in experiment [12]. Also, the PBM binding z-score in [13] was 1.35; in experiment [14], -0.029; in experiment [15], 2.32; in [16], 0.0978; in experiment [17], 4.11; in experiment [18], 3.35.

Regarding AGAATGAGGTCACCAAAGATCAGGGAAACGCTTG, the PBM binding z-score was determined as 6.5 in [1]; 1.08 in [2]; 0.991 in experiment [3]; 8.68 in experiment [4]; 8.01 in [5]; 5.4 in experiment [6]. Also, the PBM binding z-score was found to be 7.63 in experiment [7]; 7.14 in experiment [8]; 7.35 in experiment [9]; 1.62 in experiment [10]; 0.808 in experiment [11]; 3.69 in experiment [12]. Also, the PBM binding z-score in experiment [13] is 5.47; in experiment [14] it was 1.12; in experiment [15], 5.82; in experiment [16], 1.69; in experiment [17] it was 5.43; in experiment [18], 4.08.

Consider GCTGCTAGGTCAACTGATGGCCAGCTAAAGCTCG, for which the PBM binding z-score is 2.54 in [1]; -0.17 in experiment [2]; -0.174 in experiment [3]; 2.45 in experiment [4]; 3.01 in [5]; 0.617 in experiment [6]. In addition, the PBM binding z-score in experiment [7] was 2.13; in [8], 4.28; in experiment [9], 4.14; in experiment [10] it was -0.855; in [11], -0.449; in experiment [12], 1.12. The PBM binding z-score in [13] is 1.1; in experiment [14], -0.837; in experiment [15], 1.88; in [16], -0.722; in experiment [17], 4.23; in experiment [18] it was 3.32.

As to CCTAGTGGGCCAAGGTCATTGATCAGTCAAAGCA, the PBM binding z-score is 2.91 in experiment [1]; 0.693 in [2]; -0.381 in experiment [3]; 4.1 in experiment [4]; 4.29 in [5]; 1.64 in experiment [6]. In addition, the PBM binding z-score in experiment [7] was 3.71; in experiment [8], 3.98; in experiment [9], 4.38; in [10], -0.821; in experiment [11], -0.95; in experiment [12], 2.36. Further, the PBM binding z-score in [13] turned out to be 3.66; in experiment [14] it was 1.8; in experiment [15], 3.56; in experiment [16], 0.113; in experiment [17], 3.36; in experiment [18], 3.28.

CGTCCAAGGACAATGCTAGGTCAGTGAAAGCATT: the PBM binding z-score in experiment [1] is 0.187; in experiment [2], 0.593; in [3], -0.885; in [19], 0.16; in experiment [5], -0.429; in [6], -0.602. In addition, the PBM binding z-score in experiment [7] is -0.31; in experiment [8], 0.442; in experiment [9], 0.25; in [10] it was -1.55; in [11] it was -0.865; in experiment [12], 0.328. Besides, the PBM binding z-score in experiment [13] is 0.242; in experiment [14] it was 0.0712; in [15], 0.502; in [16] it was -0.127; in experiment [17], 2.03; in [18], 2.48.

As to CGTCCAAGGTCAAGGTCAATGAAAGAGACTCGAA, the PBM binding z-score is 6 in experiment [1]; 1.82 in experiment [2]; 1.11 in experiment [3]; 7.25 in experiment [4]; 6.84 in experiment [5]; 3.28 in experiment [6]. Further, the PBM binding z-score in experiment [7] came to 5.67; in [8] it was 3.68; in [9] it was 5.34; in experiment [10] it was 2.6; in experiment [11], 2.44; in experiment [12], 4.82. The PBM binding z-score in [13] worked out at 5.3; in experiment [14], 1.41; in experiment [15], 5.88; in experiment [16], 3.2; in [17] it was 5.75; in experiment [18] it was 4.92.

As for CCTTAAGGGTCACGAGGTTATAGCACGACGAGCG, the PBM binding z-score in [1] came out at 5.92; in experiment [2], 0.987; in experiment [3], 0.697; in [4], 8.45; in experiment [5] it was 7.7; in [6] it was 4.56. Besides, the PBM binding z-score in experiment [7] amounted to 6.73; in [8] it was 4.16; in experiment [9], 5.81; in experiment [10], 1.74; in experiment [11], 1.89; in [12], 4.47. In addition, the PBM binding z-score in experiment [13] was determined as 5.46; in experiment [14] it was 0.279; in experiment [15], 6.79; in [16], 1.6; in experiment [18], 5.02.

Turning to CGTCAAAGTTCAAGGTCACGTAACAGAAAGCAGC, the PBM binding z-score was determined as 5.71 in experiment [2]; 2.05 in experiment [3]; 6.83 in experiment [4]; 6.7 in experiment [5]; 3.83 in [6]; 5.84 in [7]. Moreover, the PBM binding z-score in experiment [8] stood at 2.03; in experiment [9], 4.54; in experiment [10], 0.668; in experiment [11] it was 0.649; in experiment [12] it was 4.73; in experiment [13] it was 6.25. The PBM binding z-score in experiment [14] came out at 4.18; in experiment [15], 5.79; in experiment [16], 3.09; in [18] it was 5.56.
